Assay results as given in PubChem BioAssay (NCATS).
Results filed as inconclusive are left out. The source made the active and inactive calls. Calls follow the shape of the dose curve; as a rule, active = well fitted inhibition curve with a large enough effect; inconclusive = small, poorly fitted or top-dose-only effect; inactive = flat fitted curve, though single readings scatter.

These compounds were tested against Calcium and integrin-binding protein 1 (Homo sapiens) (UniProt Q99828) (assay: Primary qHTS for Identification of Calcium Integrin Binding Protein 1 (CIB1) Competitor (AID 1508620;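 also: GST tagged CIB1 binding a fluorescein labelled alphaIIb integrin peptide tracer; top concentration of the series differs between compounds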)). Settings: CIB1-GST / FITC-alphaIIb peptide fluorescence polarization; series mostly up to 114 µM; activity change, negative = inhibition: at the top concentration.
Summary of the method: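 CIB1-GST (1 uM final) and compound incubated 15 min at room temperature before adding FITC-alphaIIb peptide tracer (100 nM final). Competition for binding read by fluorescence polarization (ex 480, em 540) after another 15 min at room temperature.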
% is scaled to controls: 0 for no effect and ±100 for the full control effect.

Calcium and integrin-binding protein 1 (Homo sapiens), sequence (Q99828 whole entry, looked up): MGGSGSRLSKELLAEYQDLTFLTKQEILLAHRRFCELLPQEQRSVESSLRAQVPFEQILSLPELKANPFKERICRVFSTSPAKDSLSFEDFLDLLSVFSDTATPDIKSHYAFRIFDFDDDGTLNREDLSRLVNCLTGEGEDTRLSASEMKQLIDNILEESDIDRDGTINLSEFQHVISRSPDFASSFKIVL

Structure (SMILES)	activity change, negative = inhibition	Potency
Cc1cc(C)nc(NC(=S)N2CCN(c3ccc4ccccc4n3)CC2)c1	-3.3% (inactive)	
NC(=O)C1CCN(c2nccc(-c3ccc4c(c3)OCCO4)n2)CC1	-23% (inactive)	
COc1ccc(C2c3c(N)nc(Cc4ccccc4)nc3Oc3ccc4ccccc4c32)cc1OC (stereo not given)	5.34% (inactive)	
CC(=O)Nc1sc2c(c1-c1ccccc1F)CCNC2	1.4% (inactive)	
Cc1cc2c(s1)c1cnn(Cc3c(F)ccc(Cl)c3F)c(=O)c1n2C	-0.826% (inactive)	
Cc1ccc(OCCn2c(CCNC(=O)C3CC3)nc3ccccc32)cc1	16.1% (inactive)	
Cc1cc(C)nc(NC(=S)N2CCN(c3ccc4nccn4c3)CC2)c1	-13.8% (inactive)	
Cc1cc(C)n2ncc(C(=O)Nc3ccc(Cl)c(Cl)c3)c2n1	6.27% (inactive)	
Cc1cnc(-c2ccccc2C(C)O)nc1NCC1CCN(c2cccnc2)CC1 (stereo not given)	9.82% (inactive)	
COc1ccccc1-c1csc2ncnc(Sc3nnnn3C)c12	-4.68% (inactive)	
C=CCc1cc(F)c(S(=O)(=O)N2CCN(S(=O)(=O)c3ccc4c(c3)OCCO4)CC2)cc1F	3.05% (inactive)	
COc1cccc(NC(=S)N2CCN(c3cc(C(F)(F)F)cc(C(F)(F)F)c3)CC2)n1	3.43% (inactive)	
Cc1cc(C)nc(NC(=S)N2CCN(c3ccc4ncccc4c3[N+](=O)[O-])CC2)c1	-13.2% (inactive)	
COC(=O)c1ccc(O)c2ncc(NC3CCNCC3)cc12	-22.8% (inactive)	
CC(C)(C)NS(=O)(=O)c1cccc(-c2nnc(SCc3ccc(C(=O)O)cc3)n2-c2ccccc2)c1	-5.34% (inactive)	
Fc1cc(Nc2nc(-c3ccncc3)nc3ccccc23)ccc1-c1cccc(OC(F)(F)F)c1	6.95% (inactive)	
CN(C)c1ccc(/C=C/C(=O)Nc2cccc([S+](=O)([O-])Nc3ccccc3F)c2)cc1	9.96% (inactive)	
O=C1CCc2cc(S(=O)(=O)Nc3ccc4c(c3)OCCO4)ccc2N1	0.261% (inactive)	
O=C(N/C=C/c1ccccc1)c1cccc([S+](=O)([O-])Nc2ccccc2F)c1	4.59% (inactive)	
COC(=O)c1cccc(-c2noc(-c3ccccc3F)n2)c1	3.64% (inactive)	

Structure (SMILES)	activity change, negative = inhibition	Potency
COc1ccc(-c2ccc3ncnc(NCC4CCCO4)c3c2)cc1OC (stereo not given)	3.36% (inactive)	
CCNC(=O)c1ccc(-c2ccc3ncnc(NCc4nc(C)cs4)c3c2)o1	-16% (inactive)	
CCOC(=O)c1ccc(-c2ccc3ncnc(N(C)Cc4ccc(C)o4)c3c2)o1	25.1% (inactive)	
Cc1cc(C)nc(NC(=S)N2CCN(c3nccc4occc34)CC2)c1	-8.62% (inactive)	
Cn1ncc2ccc(-c3ccc4ncnc(NCc5cccs5)c4c3)cc21	24% (inactive)	
O=C(Nc1cncc(NC(=O)c2cccs2)c1)c1cccs1	1.62% (inactive)	
O=C(Nc1ccc2c(c1)OCCO2)c1ccc(-c2nc3ccccc3[nH]2)cc1	1.12% (inactive)	
Cc1ccc(N2CCN(S(=O)(=O)c3ccc4c(c3)CC(=O)N4)CC2)cc1	0.009% [at 228 µM] (inactive)	
Cc1cc2c(s1)c1cnn(Cc3ccccc3)c(=O)c1n2C	1.99% (inactive)	
Cc1cc2c(s1)c1cnn(Cc3c(C)cc(F)cc3C)c(=O)c1n2C	4.52% (inactive)	
O=[S+]([O-])(c1ccc2c(c1)OCCO2)N1CCN([S+](=O)([O-])c2c(F)cc(O)cc2F)CC1	-0.145% (inactive)	
c1ccc(CN(Cc2ccccc2)Cc2nnc(-c3cc4ccccc4[nH]3)s2)cc1	1.52% (inactive)	
COc1cccc(CNc2ccc(S(=O)(=O)Nc3cc(C)on3)cc2)c1O	-4.73% (inactive)	
O=C(Nc1ccc(-n2cncn2)c(F)c1)Nc1nnc(-c2ccncc2)s1	4.45% (inactive)	
O=C1c2ccccc2C(=O)N1c1ccc(O)cc1	-4.23% (inactive)	
O=C(/C=C/c1ccc2c(c1)OCO2)Nc1cccc([S+](=O)([O-])Nc2ccccc2F)c1		inactive
CCC(=O)NC(c1cc(Cl)c2cccnc2c1O)C1CC1 (stereo not given)	-9.27% (inactive)	
COc1cccc(C2c3c(ncn(-c4cccc(C#N)c4)c3=N)Oc3ccc4ccccc4c32)c1 (stereo not given)	5.6% (inactive)	
CC(=O)Nc1sc2c(c1-c1cccc3[nH]ncc13)CCNC2	-1.12% (inactive)	
C=Cc1ccc(C(=O)N2CCCC(CCC(=O)N3CCN(c4ccccn4)CC3)C2)cc1 (stereo not given)	-0.21% (inactive)	
